Assay [1] deals with Flap endonuclease 1 (Homo sapiens) (UniProt P39748). The assay can be described thus: qHTS Validation Assay for the Inhibitors of Human Flap endonuclease 1 (FEN1) (AID 488816). The method, boiled down: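 qHTS format: compounds and 10 nM FEN1 incubated 15 min at room temperature before adding 50 nM substrate. Cleavage followed by reads at 0 and 15 min; normalized data fitted to a four-parameter Hill curve.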
For orientation: qHTS replaces the single test concentration by a dilution series.

In assay [2] the target is M-phase phosphoprotein 8 (Homo sapiens) (UniProt Q99549). Put plainly: qHTS Validation Assay for Inhibitors for MPP8 Chromodomain Interactions with Methylated Histone Tails (AID 488949). Further: nearly all actives have a fitted effect of over 55% in size. Further: potency means the concentration at half of the fitted maximal effect. The method, boiled down: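 AlphaScreen proximity signal from streptavidin donor and Ni-chelate acceptor beads (10 ug/mL each) reported binding of MPP8 to trimethyl-K9 H3(1-18) peptide, both at 50 nM. The complex formed 30 min before a 30 min compound exposure at room temperature, in PBS pH 7.4.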
Chain of M-phase phosphoprotein 8 (Homo sapiens) (Q99549 whole entry, looked up): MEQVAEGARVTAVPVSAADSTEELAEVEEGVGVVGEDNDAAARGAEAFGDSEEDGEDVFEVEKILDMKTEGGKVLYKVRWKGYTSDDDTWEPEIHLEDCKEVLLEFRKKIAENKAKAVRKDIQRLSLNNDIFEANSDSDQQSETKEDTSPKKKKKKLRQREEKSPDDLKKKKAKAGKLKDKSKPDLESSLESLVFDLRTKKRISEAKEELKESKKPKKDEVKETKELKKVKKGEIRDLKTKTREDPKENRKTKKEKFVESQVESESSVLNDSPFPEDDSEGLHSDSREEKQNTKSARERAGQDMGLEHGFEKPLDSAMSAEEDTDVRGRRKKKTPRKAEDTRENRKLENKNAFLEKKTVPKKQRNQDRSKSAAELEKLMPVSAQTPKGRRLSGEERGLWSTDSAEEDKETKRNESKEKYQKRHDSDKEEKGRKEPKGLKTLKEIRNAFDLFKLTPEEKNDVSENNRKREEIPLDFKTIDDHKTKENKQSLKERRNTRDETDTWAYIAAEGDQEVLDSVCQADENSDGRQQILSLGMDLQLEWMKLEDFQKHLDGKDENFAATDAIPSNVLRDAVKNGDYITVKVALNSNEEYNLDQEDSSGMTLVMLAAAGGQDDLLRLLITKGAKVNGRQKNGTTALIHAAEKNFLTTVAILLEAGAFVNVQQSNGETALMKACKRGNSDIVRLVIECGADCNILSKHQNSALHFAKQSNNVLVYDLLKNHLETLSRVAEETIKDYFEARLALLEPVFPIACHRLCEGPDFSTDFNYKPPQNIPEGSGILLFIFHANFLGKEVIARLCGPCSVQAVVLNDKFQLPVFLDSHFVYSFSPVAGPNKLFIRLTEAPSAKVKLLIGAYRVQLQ

In assay [3] the target is Chromobox protein homolog 1 (Homo sapiens) (UniProt P83916). The assay can be described thus: qHTS Validation Assay for Inhibitors of HP1-beta Chromodomain Interactions with Methylated Histone Tails (AID 488953). Further: nearly all actives have a fitted effect of over 50% in size. Further: potency means the concentration at half of the fitted maximal effect. The method, boiled down: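 AlphaScreen proximity signal from streptavidin donor and nickel chelate acceptor beads (final 10 ug/mL) after 30 min dark incubation. Compounds had 30 min at room temperature with preformed complex of 50 nM HP1-beta and 50 nM b-H3(1-18)K9me3 in PBS pH 7.4 with 0.01% Tween-20.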
Chain of Chromobox protein homolog 1 (Homo sapiens) (P83916 whole entry, looked up): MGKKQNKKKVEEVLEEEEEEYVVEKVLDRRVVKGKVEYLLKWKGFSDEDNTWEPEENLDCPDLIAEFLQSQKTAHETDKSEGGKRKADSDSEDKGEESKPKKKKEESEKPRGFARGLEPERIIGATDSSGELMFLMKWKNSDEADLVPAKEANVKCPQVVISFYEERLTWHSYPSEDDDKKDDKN

For assay [4], the target named is Thyrotropin receptor (Homo sapiens) (UniProt P16473). Put plainly: qHTS Assay for Antagonists of the Thyroid Stimulating Hormone Receptor (AID 488980). Further: series mostly up to about 58 µM. The method, boiled down:
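Inhibition of cAMP raised by EC80 TSH (4 nM final) was read by HTRF, with lysate cAMP competing against cAMP-d2 for cryptate antibody after 30 min at room temperature. The cells were transfected HEK293 held in phosphodiesterase inhibitor RO 20-1724 at 70 uM.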

In assay [5] the target is D(1A) dopamine receptor (Homo sapiens) (UniProt P21728). Put plainly: HTS Assay for Allosteric Agonists of the Human D1 Dopamine Receptor: Primary Screen for Agonists (AID 488981). In a few lines:
(§1)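 Calcium flux in an inducible, force-coupled HEK293 Trex D1 line (overnight at 30 C): agonist mode is the 180 s kinetic read after compound; potentiator mode is the following 180 s read after dopamine at EC20.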

For assay [6] the target is unchanged. Put plainly: HTS Assay for Allosteric Agonists of the Human D1 Dopamine Receptor: Primary Screen for Potentiators (AID 488982). Further: potency means the concentration at half of the fitted maximal effect. The method, boiled down: as §1
Assay [7] has the same target. The assay can be described thus: HTS Assay for Allosteric Agonists of the Human D1 Dopamine Receptor: Primary Screen for Antagonists (AID 488983).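 Further: calcium flux response to an EC80 dopamine challenge measured with no-wash dye; nearly all actives have a fitted effect of over 65% in size.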 The method, boiled down:
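Calcium-flux read-out in inducible HEK293 T-REx cells expressing D1, dye-loaded 30–90 min at room temperature. Kinetic reads: 180 s after compound (agonist phase), then 180 s after an EC80 dopamine challenge.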

Assay [8] is described as follows: Validation screen for small molecules that induce genotoxicity in human embryonic kidney (HEK293T) cells expressing luciferase-tagged ELG1 (AID 493106). In a few lines:
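ELG1-luciferase reporter readout (ONE-Glo, 30 min, room temperature) after 16 hr compound treatment at 37 °C of HEK293T cells at 2,000 per well. Rising luminescence flags genotoxic stress.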

Assay [9] concerns the target ATPase family AAA domain-containing protein 5 (Homo sapiens) (UniProt Q96QE3). Put plainly: Validation screen for small molecules that inhibit ELG1-dependent DNA repair in human embryonic kidney (HEK293T) cells expressing luciferase-tagged ELG1 (AID 493107). Further: nearly all actives have a fitted effect of over 70% in size. Further: potency means the concentration at half of the fitted maximal effect. In a few lines:
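Luciferase read-out, ONE-Glo, 30 min at room temperature, follows 16 h co-exposure at 37 C of compound and the DNA-damaging agent 5-fluorouridine. Cells: HEK293T with ELG1-luciferase fusion, 2,000 per well, DMSO as vehicle.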

In assay [10] the target is ATP-dependent 6-phosphofructokinase (Trypanosoma brucei brucei) (UniProt O15648). Put plainly: qHTS Assay to Find Inhibitors of T. brucei phosphofructokinase: hit validation (AID 492961).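 Further: luminescence reports ADP formed as PFK phosphorylates fructose-6-phosphate with ATP; series mostly up to about 51 µM.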 The method, boiled down: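 ADP-Glo luminescence read-out of ADP formed by 1.25 nM PFK from 0.1 mM ATP and 0.5 mM F6P (TEA pH 8.0, 45 min, RT). Compounds titrated; activity normalized to no-enzyme and full-enzyme controls.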
Chain of ATP-dependent 6-phosphofructokinase (Trypanosoma brucei brucei) (O15648 whole entry, looked up): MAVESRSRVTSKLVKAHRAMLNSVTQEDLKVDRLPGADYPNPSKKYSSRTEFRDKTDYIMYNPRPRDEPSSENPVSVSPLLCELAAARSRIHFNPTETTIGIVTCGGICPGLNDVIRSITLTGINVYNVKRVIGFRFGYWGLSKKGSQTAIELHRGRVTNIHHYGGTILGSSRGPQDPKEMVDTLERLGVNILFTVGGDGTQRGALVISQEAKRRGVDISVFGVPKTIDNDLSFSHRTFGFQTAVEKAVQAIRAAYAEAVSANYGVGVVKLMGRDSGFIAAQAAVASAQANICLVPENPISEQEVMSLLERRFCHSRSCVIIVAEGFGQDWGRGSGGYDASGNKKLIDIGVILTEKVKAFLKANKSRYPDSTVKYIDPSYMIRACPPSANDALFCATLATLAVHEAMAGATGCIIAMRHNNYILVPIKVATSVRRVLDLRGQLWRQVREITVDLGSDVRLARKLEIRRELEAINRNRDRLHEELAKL

Inconclusive results are not listed. Calls of active or inactive are those of the source. The call rests on the fitted dose curve; in most records, active means well fitted curve in the direction sought with a large enough effect; inconclusive means small, poorly fitted or top-dose-only effect, or another doubt; inactive means no such curve, though single readings can be large; an effect the other way counts as inactive or inconclusive.

Chain of D(1A) dopamine receptor (Homo sapiens) (P21728 whole entry, looked up): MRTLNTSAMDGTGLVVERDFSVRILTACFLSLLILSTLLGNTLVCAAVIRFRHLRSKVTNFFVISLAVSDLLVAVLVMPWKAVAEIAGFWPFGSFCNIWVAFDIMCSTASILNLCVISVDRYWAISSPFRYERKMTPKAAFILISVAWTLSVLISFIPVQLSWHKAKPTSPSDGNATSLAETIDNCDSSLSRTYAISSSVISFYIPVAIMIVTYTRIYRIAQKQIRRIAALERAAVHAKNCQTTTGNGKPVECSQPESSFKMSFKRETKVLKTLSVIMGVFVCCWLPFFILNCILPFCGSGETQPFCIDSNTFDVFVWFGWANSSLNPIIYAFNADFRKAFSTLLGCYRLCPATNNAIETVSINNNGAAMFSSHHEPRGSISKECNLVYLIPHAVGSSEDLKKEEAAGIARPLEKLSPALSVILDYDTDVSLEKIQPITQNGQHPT
Chain of Thyrotropin receptor (Homo sapiens) (P16473 whole entry, looked up): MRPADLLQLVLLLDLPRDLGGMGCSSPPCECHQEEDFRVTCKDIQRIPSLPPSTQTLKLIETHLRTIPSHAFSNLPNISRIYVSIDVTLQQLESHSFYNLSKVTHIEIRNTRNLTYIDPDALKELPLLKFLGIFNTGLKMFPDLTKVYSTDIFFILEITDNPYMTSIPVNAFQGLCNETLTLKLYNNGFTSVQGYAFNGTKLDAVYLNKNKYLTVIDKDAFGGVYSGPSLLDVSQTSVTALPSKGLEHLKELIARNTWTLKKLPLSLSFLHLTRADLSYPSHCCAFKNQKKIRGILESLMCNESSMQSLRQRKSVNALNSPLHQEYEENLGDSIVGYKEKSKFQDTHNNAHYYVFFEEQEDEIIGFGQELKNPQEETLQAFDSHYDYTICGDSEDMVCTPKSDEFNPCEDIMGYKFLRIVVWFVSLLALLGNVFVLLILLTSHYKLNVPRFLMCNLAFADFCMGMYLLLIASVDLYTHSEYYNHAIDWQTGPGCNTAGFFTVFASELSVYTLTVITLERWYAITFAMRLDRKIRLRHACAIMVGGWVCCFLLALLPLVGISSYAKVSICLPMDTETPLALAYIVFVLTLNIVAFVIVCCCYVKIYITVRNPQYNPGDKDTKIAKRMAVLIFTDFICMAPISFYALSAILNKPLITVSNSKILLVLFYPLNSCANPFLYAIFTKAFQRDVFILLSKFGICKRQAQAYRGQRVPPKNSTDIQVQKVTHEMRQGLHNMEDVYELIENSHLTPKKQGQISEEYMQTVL
Chain of ATPase family AAA domain-containing protein 5 (Homo sapiens) (Q96QE3 whole entry, looked up, the tested form may be a part): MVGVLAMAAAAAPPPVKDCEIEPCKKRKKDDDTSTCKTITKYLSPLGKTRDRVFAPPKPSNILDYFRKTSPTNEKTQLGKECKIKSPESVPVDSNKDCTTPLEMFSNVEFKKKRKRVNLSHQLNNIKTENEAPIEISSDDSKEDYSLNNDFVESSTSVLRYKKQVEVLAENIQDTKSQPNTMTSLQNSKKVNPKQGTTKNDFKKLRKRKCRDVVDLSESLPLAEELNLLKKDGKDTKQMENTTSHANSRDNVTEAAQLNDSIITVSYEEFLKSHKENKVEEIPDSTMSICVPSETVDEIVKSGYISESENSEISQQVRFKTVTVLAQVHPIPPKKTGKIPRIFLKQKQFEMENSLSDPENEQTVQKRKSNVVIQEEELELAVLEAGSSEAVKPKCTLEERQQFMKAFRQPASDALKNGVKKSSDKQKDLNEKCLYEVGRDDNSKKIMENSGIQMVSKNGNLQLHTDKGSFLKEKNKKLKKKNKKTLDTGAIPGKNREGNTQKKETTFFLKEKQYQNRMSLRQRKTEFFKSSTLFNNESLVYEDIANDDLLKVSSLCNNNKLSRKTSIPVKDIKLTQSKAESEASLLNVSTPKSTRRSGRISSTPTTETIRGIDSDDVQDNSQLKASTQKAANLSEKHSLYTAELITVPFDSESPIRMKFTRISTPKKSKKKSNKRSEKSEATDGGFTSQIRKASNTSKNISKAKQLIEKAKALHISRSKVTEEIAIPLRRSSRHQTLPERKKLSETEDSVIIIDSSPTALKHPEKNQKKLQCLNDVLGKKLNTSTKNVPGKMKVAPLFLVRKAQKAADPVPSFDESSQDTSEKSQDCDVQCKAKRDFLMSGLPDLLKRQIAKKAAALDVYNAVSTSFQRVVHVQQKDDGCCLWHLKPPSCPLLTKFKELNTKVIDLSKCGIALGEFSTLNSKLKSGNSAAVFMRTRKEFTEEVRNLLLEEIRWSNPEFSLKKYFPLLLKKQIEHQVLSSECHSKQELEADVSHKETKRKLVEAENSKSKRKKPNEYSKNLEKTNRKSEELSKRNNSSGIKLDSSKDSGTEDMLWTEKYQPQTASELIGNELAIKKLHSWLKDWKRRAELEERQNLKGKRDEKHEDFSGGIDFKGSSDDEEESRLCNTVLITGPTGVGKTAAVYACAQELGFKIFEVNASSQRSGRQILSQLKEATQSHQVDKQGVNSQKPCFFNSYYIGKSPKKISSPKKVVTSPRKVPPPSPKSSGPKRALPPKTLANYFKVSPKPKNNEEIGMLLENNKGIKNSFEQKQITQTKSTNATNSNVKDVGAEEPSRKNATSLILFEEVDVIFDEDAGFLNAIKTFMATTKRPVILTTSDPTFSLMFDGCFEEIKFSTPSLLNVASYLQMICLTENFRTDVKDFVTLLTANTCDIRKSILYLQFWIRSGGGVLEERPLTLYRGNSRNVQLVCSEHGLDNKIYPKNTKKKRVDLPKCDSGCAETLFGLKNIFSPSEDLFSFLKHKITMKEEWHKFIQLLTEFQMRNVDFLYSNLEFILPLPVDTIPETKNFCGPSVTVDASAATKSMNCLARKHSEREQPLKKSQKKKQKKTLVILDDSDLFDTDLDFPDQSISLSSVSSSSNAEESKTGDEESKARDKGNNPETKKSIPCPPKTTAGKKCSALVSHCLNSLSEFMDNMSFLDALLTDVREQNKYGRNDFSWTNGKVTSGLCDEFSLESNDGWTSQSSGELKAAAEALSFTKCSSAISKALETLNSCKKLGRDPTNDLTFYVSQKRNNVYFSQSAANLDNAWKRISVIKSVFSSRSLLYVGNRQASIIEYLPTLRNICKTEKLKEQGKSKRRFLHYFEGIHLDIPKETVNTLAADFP
Chain of Flap endonuclease 1 (Homo sapiens) (P39748 whole entry, looked up): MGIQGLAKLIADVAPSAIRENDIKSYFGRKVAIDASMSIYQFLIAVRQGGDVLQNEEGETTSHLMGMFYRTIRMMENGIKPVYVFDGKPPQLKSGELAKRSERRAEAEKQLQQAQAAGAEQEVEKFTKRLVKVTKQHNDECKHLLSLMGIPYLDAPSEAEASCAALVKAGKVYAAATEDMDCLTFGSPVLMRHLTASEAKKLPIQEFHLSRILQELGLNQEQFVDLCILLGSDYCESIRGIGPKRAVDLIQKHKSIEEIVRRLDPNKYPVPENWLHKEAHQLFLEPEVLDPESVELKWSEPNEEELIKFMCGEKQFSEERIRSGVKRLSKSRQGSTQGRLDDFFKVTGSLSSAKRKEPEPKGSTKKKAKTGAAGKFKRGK

`c1ccc2c(c1)OCC(C1=NCCN1)O2` (centres undefined): the Potency entry in [1], in assay [2], in [3], in assay [5], in [6] and in [7] was “inactive” each time. The Potency entry in assay [8] is “inactive”. Also, the result in assay [4] was inactive. Also, in assay [9], the Potency was 14.6 µM (active).

On to `COc1ccccc1N1CCNCC1`, for which the Potency entry in [1], in assay [2], in assay [3], in assay [5], in assay [6] and in assay [8] was “inactive” throughout. Moreover, in assay [9], the Potency entry is “inactive”. In addition, the compound was called inactive in assay [4] and in assay [10].

Regarding `COc1ccc(C(CN(C)C)C2(O)CCCCC2)cc1` (centres undefined), the Potency entry in [1], in [2], in assay [3], in assay [5], in assay [6] and in assay [7] was “inactive” throughout. For the same compound, the Potency result in [8] and in assay [9] was “inactive” in each case. For the same compound, in assay [10], the outcome was inactive.

For `O=c1[nH]cc(F)c(=O)[nH]1`, the Potency entry in assay [1] is “inactive”.

Consider `NN=C(N)N`, for which the Potency result in [1], in [2], in assay [3], in [5], in assay [6] and in assay [7] was “inactive” throughout. The Potency entry in [8] and in [9] was “inactive” each time. The call in [10] was inactive.

Regarding `CC(=O)[C@H]1CC[C@H]2[C@@H]3CC[C@H]4C[C@](C)(O)CC[C@]4(C)[C@H]3CC[C@]12C`, the Potency entry in assay [1], in assay [2], in assay [3], in assay [5], in [6] and in assay [7] was “inactive” in each case. Moreover, the Potency entry in assay [8] and in assay [9] was “inactive” in each case. Also, the compound was called inactive in [10].

Take `NCC1(CC(=O)O)CCCCC1`: the Potency result in assay [1], in assay [2], in [3], in [5], in [6] and in [7] was “inactive” throughout. Moreover, the Potency entry in assay [8] and in assay [9] was “inactive” each time. Besides, the compound was called inactive in [4].

Take `COC[C@H]1OC(=O)c2coc3c2[C@@]1(C)C1=C(C3=O)C2CCC(=O)[C@@]2(C)C[C@H]1OC(C)=O` (some centres undefined): the Potency result in assay [1], in assay [2], in [3], in assay [5], in assay [6] and in assay [7] was “inactive” in each case. The Potency entry in assay [8] and in assay [9] was “inactive” each time. Besides, the outcome in [4] was inactive.

For the compound `CCCN1CCC[C@@H]2Cc3nc(N)ncc3C[C@H]21`, the Potency entry in assay [1], in assay [2], in [3], in [5], in [6] and in assay [7] was “inactive” each time. Also, the Potency entry in assay [8] and in [9] was “inactive” throughout. Also, the result in assay [4] was inactive.

Turning to `CCC1(C2=NCCN2)Cc2ccccc2O1` (centres undefined), the Potency result in assay [1], in [2], in assay [3], in assay [5], in assay [7] and in assay [8] was “inactive” throughout. In addition, the call in assay [4] was inactive. Also, the Potency in assay [6] was 2.31 µM (active).

Regarding `CCC1C(=O)OCC1Cc1cncn1C` (centres undefined), the Potency entry in [1] and in assay [2] was “inactive” in each case.

Consider `O=c1[nH]c2ccccc2n1C1CCN(CCCC(c2ccc(F)cc2)c2ccc(F)cc2)CC1`, for which the Potency result in [1], in [5], in assay [6] and in assay [8] was “inactive” in each case. The Potency in assay [2] was 22.4 µM (active); in assay [3], 35.5 µM (active); in assay [9] it was 11.6 µM (active). Besides, in assay [4], the result was inactive.

Turning to `CC(CCc1ccccc1)NC(C)C(O)c1ccc(O)cc1` (centres undefined), the Potency result in assay [1], in [2], in assay [3], in assay [5], in [6] and in [8] was “inactive” in each case. Moreover, the Potency entry in assay [9] was “inactive”. Besides, the outcome in assay [4] was inactive.

Take `NCC(O)c1ccc(O)cc1` (centres undefined): the Potency result in assay [1], in assay [2], in assay [3], in [5], in [6] and in [7] was “inactive” throughout. The Potency result in [8] and in [9] was “inactive” each time. The compound was called inactive in assay [4].

Take `C=C(C)[C@H]1Cc2c(ccc3c2O[C@@H]2COc4cc(OC)c(OC)cc4[C@@H]2C3=O)O1`: the Potency result in assay [1], in assay [2], in assay [5], in assay [6], in [7] and in assay [8] was “inactive” in each case. In addition, the Potency in [3] was 35.5 µM (active). The compound was called inactive in assay [4].

Consider `CC(=O)[C@H]1CC[C@H]2[C@@H]3CC[C@H]4C[C@H](O)CC[C@]4(C)[C@H]3C(=O)C[C@]12C`, for which the Potency result in assay [1], in assay [2], in [3], in assay [5], in assay [6] and in [7] was “inactive” each time. Moreover, the Potency entry in [8] and in assay [9] was “inactive” in each case. In [10], the compound was called inactive.

As to `CC12CC3CC(C)(C1)CC(N)(C3)C2`, the Potency entry in assay [1] is “inactive”.

`Cc1ncc(CNC(=O)N(CCCl)N=O)c(N)n1`: the Potency entry in assay [1], in assay [2], in assay [3], in assay [5], in assay [6] and in assay [7] was “inactive” each time. Also, the Potency entry in assay [8] and in assay [9] was “inactive” each time. In assay [4], the call was inactive.

`Cc1cccc(C)c1NC(=O)CN1CCCC1=O`: the Potency entry in [1], in assay [2], in assay [3], in assay [5], in assay [6] and in [7] was “inactive” each time. Further, the Potency result in assay [8] and in assay [9] was “inactive” in each case.

For `COc1ccc(Cc2nccc3cc(OC)c(OC)cc23)cc1OC`, the Potency entry in assay [1] and in [2] was “inactive” each time. Further, the Potency in assay [3] was 0.006 µM (active). In [4], the result was inactive.

In the case of `C[C@@H]1O[C@@H](O[C@H]2C[C@@H](O)[C@]3(CO)[C@H]4[C@H](O)C[C@]5(C)[C@@H](C6=CC(=O)OC6)CC[C@]5(O)[C@@H]4CC[C@]3(O)C2)[C@H](O)[C@H](O)[C@H]1O`, the Potency result in [1], in assay [2], in assay [3], in assay [5], in assay [6] and in assay [7] was “inactive” throughout. The Potency result in assay [8] is “inactive”. In addition, the Potency in assay [9] was 0.092 µM (active).

Turning to `Fc1ccc(C(OCCN2CCN(CCCc3ccccc3)CC2)c2ccc(F)cc2)cc1`, the Potency entry in assay [1], in assay [5], in [6], in assay [7] and in [8] was “inactive” each time. Further, the Potency in [2] is 15.8 µM (active); in [3] it was 39.8 µM (active); in [9] it was 23.1 µM (active). Moreover, the outcome in assay [4] was inactive.

These data come from PubChem BioAssay (NCATS).
